Assay results as given in PubChem BioAssay AID1159580 (chemical genetic matrix, 2015).
About 2,000 (36%) of roughly 5,500 compounds were called active. Another 18% or so got no clear call; they are omitted. Some of the results follow. A number with no mark means an inactive call. Cut-off read from the data, not from the text of the source: active = normalized growth mostly below about 0.91 (no sharp cut-off); inconclusive = no clear call, values can overlap the other calls; inactive = mostly above about 0.92.

Experiment: chemical genetic growth profiling, strain panel (AID 1159580);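 note: tested at 20 µM; growth read once vehicle control cultures reached saturation at 30 °C; 1 = growth at the plate median or of vehicle wells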
Settings: S. cerevisiae deletion strains, growth OD
[1] = locus YAL040C, strain CLN3, stronger effect = lower value
[2] = locus YCL061C, strain MRC1 (second series), stronger effect = lower value
[3] = locus YDR363W, strain ESC2, stronger effect = lower value
[4] = locus YER002W, strain NOP16, stronger effect = lower value
[5] = locus YGR078C, strain PAC10, stronger effect = lower value
[6] = locus YNL175C, strain NOP13, stronger effect = lower value
[7] = locus YNL197C, strain WHI3, stronger effect = lower value
[8] = locus YNL224C, strain SQS1, stronger effect = lower value
[9] = locus YNL322C, strain KRE1, stronger effect = lower value
[10] = locus YOR083W, strain WHI5 (second series), stronger effect = lower value

SMILES	normalized growth (locus YAL013W, strain DEP1, stronger effect = lower value)	normalized growth [1]	normalized growth [2]	normalized growth (locus YDR150W, strain NUM1, stronger effect = lower value)	normalized growth [3]	normalized growth [4]	normalized growth [5]	normalized growth (locus YJR075W, strain HOC1, stronger effect = lower value)	normalized growth [6]	normalized growth [7]	normalized growth [8]	normalized growth [9]	normalized growth [10]	normalized growth (locus YMR263W, strain SAP30, stronger effect = lower value)	normalized growth (locus YNL128W, strain TEP1, stronger effect = lower value)	normalized growth (locus YNL153C, strain GIM3, stronger effect = lower value)
NC(N)=Nc1ccc2[nH]c3c(c2c1)C[C@@]1(O)[C@H]2Cc4ccc(O)c5c4[C@@]1(CCN2CC1CC1)[C@H]3O5	1.02	1.07	0.991	0.986	1.04	1.01	0.991	1.01	0.998	0.985	1	1.03	0.97	–	–	–
Oc1ccc(C2CNCc3sccc32)cc1O (stereo unspecified)	–	1.01	0.962	–	0.999	1	0.998	–	0.995	0.995	1	0.892 (active)	1	1	1.01	0.963
